As usually defined, the inhibition is the drop in the measured response relative to a control, in per cent.

Unmarked numbers belong to inactive results. For some of these results: Results with a measured potency or affinity are listed apart. Calls of active or inactive are those of the source. Unless noted, how the calls were made is not given here.

In PubChem BioAssay one finds growth inhibition, inhibition and outcome data, which are given here for 20 molecules.

Test [1] is described as follows: antimalarial activity against Dd2 strain (AID 2302;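 active means growth inhibition above 50% at the single 2 µM test dose, taken to imply half-maximal potency below 2 µM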;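 further: 0% = DMSO untreated growth and 100% = chloroquine plus artemisinin killed control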). The conditions noted are these: P. falciparum Dd2 in RBCs, LDH growth readout, 72 h; at 2 µM; stronger effect = higher value.
Test [2] in a line: human hepatoma cell viability loss – ATP luminescence, cytotoxicity control for P. falciparum antimalarial project, primary screen (AID 2303;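 active means inhibition above 50%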;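 further: 0% = DMSO wells and 100% = digitonin-killed cells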). The conditions noted are these: HepG2 viability, 24-48 h, at 10 µM, stronger effect = higher value.
The target of test [3] is L-lactate dehydrogenase (Plasmodium falciparum (isolate CDC / Honduras)) (UniProt Q27743). In words: PfLDH activity inhibition – cell lysate, 3D7 strain, counter-screen for P. falciparum growth inhibition project (AID 2304).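 Further: 0% = vehicle and 100% = reference inhibitor.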 The conditions noted are these: P. falciparum 3D7 crude extract, LDH APAD/NBT absorbance; at 2 µM; stronger effect = higher value. A general note: Counterscreens check selectivity or assay interference.

A short description of test [4]: inhibition of 3D7 malaria parasite growth – strain 3D7 (AID 2306).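 Further: 0% = DMSO wells and 100% = chloroquine plus artemisinin control wells.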 The conditions noted are these: P. falciparum 3D7 erythrocytic growth, LDH absorbance, 72 h; at 2 µM; stronger effect = higher value.
The target of test [5] is Calcium-dependent protein kinase 1 (Plasmodium falciparum (isolate 3D7)) (UniProt P62344). In words: PfCDPK1 kinase inhibitors, biochemical, TCAMS library (AID 1159585; cut-off not given, nearly all actives have IC50 up to about 0.98 µM;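 further: inhibitors leave more ATP so luminescence rises with inhibition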). The conditions noted are these: recombinant PfCDPK1, Kinase-Glo ATP depletion luminescence. For orientation: Kinase-Glo reads ATP consumption through a luciferase reaction.
Test [6] deals with Plasmodium falciparum protein kinase 6 (PK6, PF3D7_1337100) (UniProt Q8IDW1). In words: PfPK6 kinase inhibitors, biochemical, TCAMS library (AID 1159586). The conditions noted are these: recombinant PfPK6, Kinase-Glo ATP depletion luminescence.
In test [7] the target is Protein kinase 7 (PK7), Plasmodium falciparum 3D7 (PF3D7_0213400) (UniProt Q7YTF7). In words: inhibition of Plasmodium PK7 catalytic activity – biochemical, TCAMS antimalarial set, Kinase-Glo luminescence (AID 1159587). The conditions noted are these: recombinant PfPK7, Kinase-Glo ATP depletion luminescence.
Test [8] has as its target Calcium-dependent protein kinase 4 (Plasmodium falciparum (isolate 3D7)) (UniProt Q8IBS5). In words: PfCDPK4 kinase inhibitors, biochemical, TCAMS library (AID 1159588; cut-off not given, nearly all actives have IC50 up to about 0.91 µM). The conditions noted are these: recombinant PfCDPK4, Kinase-Glo ATP depletion luminescence.

Chain of Calcium-dependent protein kinase 4 (Plasmodium falciparum (isolate 3D7)) (Q8IBS5 whole entry, looked up): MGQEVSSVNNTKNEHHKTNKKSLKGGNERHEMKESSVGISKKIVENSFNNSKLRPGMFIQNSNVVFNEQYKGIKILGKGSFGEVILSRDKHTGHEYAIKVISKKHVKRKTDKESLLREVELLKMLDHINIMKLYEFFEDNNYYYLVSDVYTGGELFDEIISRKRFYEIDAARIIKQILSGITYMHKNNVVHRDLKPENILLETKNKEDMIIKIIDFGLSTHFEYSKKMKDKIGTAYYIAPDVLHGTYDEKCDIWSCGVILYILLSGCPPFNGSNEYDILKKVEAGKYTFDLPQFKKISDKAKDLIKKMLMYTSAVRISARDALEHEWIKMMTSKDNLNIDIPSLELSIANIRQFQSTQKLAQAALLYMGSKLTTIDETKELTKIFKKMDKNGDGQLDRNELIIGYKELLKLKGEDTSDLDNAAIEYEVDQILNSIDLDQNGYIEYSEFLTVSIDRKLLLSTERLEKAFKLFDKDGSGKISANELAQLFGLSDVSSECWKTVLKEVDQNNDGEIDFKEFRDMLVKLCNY
Chain of Protein kinase 7 (PK7), Plasmodium falciparum 3D7 (PF3D7_0213400) (Q7YTF7 1-343): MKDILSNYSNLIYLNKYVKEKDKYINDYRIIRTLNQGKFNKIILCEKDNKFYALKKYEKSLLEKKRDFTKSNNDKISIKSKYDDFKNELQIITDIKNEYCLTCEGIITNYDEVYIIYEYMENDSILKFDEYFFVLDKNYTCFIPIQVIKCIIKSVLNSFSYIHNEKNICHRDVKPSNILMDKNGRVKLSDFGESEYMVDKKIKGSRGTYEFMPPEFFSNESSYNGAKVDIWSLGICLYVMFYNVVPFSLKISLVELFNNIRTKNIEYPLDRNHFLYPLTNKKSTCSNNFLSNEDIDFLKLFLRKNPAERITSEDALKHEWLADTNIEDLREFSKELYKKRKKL
Chain of Calcium-dependent protein kinase 1 (Plasmodium falciparum (isolate 3D7)) (P62344 whole entry, looked up): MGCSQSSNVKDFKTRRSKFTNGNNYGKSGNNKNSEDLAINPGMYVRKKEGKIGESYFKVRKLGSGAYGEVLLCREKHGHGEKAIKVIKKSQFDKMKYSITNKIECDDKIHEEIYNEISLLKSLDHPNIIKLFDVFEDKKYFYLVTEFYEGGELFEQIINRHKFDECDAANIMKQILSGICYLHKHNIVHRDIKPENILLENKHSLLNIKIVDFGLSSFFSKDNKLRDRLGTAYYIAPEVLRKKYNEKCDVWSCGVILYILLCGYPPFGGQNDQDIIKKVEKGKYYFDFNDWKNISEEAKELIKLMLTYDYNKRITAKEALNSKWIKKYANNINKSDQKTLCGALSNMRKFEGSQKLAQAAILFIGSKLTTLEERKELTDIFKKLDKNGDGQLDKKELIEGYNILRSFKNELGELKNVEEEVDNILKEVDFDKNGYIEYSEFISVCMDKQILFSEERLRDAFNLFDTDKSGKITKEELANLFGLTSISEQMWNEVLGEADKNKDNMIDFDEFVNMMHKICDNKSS
Chain of Plasmodium falciparum protein kinase 6 (PK6, PF3D7_1337100) (Q8IDW1 1-305): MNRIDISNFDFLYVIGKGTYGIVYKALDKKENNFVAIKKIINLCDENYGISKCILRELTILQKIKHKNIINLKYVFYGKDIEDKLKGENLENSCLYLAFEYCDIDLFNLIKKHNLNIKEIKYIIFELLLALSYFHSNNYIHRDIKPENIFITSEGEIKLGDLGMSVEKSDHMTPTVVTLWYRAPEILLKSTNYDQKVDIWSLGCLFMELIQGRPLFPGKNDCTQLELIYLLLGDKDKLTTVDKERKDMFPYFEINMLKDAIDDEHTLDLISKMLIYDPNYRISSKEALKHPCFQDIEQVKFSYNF
Chain of L-lactate dehydrogenase (Plasmodium falciparum (isolate CDC / Honduras)) (Q27743 whole entry, looked up): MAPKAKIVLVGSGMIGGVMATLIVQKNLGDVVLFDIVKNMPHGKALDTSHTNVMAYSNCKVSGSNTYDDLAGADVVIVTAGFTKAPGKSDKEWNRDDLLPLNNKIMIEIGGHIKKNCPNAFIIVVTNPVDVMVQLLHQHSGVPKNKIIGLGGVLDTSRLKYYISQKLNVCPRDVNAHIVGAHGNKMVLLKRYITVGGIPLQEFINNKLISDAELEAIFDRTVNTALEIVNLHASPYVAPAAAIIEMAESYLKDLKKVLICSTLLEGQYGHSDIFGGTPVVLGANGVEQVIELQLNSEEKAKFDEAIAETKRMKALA

Consider `O=S(=O)(c1csc2ccccc12)N(CCC(O)(C(F)(F)F)C(F)(F)F)Cc1cccc(O)c1`, for which the values for the growth inhibition in test [1] and in test [4] were 100% (active) and 101% (active), respectively. The results for the inhibition in test [2] and in test [3] were -11% and 7%, respectively. The result in test [5], in test [6], in test [7] and in test [8] was inactive.

Regarding `Oc1cccc(Nc2nc(NCC3CCCO3)c3ccccc3n2)c1` (stereo not given), the figures for the growth inhibition in test [1] and in test [4] were 87% (active) and 100% (active), respectively. Further, the inhibition in test [2] was -9%; in test [3] it was -1%. In addition, the result in test [5], in test [6], in test [7] and in test [8] was inactive.

`CCC/C=C/c1c(CNCCCNc2cc(=O)c3ccccc3[nH]2)sc(CC)c1Br`: the growth inhibition in test [1] is 71% (active); in test [4], 88% (active). Besides, the inhibition in test [2] was 8%; in test [3], -1%. Further, the result in test [5], in test [6], in test [7] and in test [8] was inactive.

Turning to `O=C(Nc1cccc(N2CCC(NCc3cnn(-c4cccc(F)c4)c3)CC2)c1)c1ccncc1`, the growth inhibition in test [1] is 40%; in test [4] it was 84% (active). Further, the inhibition in test [2] was 50% (active); in test [3], 4%. For the same molecule, the outcome in test [5], in test [6], in test [7] and in test [8] was inactive.

On to `COc1nc2c(CCN3CC[C@@H](NCc4cc(C#N)c5c(c4)CCO5)[C@@H](O)C3)ccnc2cc1F`, for which the growth inhibition in test [1] is 35%; in test [4], 92% (active). Further, the figures for the inhibition in test [2] and in test [3] were 21% and -1%, respectively. Besides, the result in test [5], in test [6], in test [7] and in test [8] was inactive.

For `Cc1csc2nc(-c3ccccn3)nc(Nc3ccncn3)c12`, the growth inhibition in test [1] was 85% (active); in test [4] it was 97% (active). The inhibition is 47% in test [2] and -3% in test [3]. Moreover, the outcome in test [5], in test [6], in test [7] and in test [8] was inactive.

On to `CC(=O)Nc1ccc(S(=O)(=O)Nc2ccc(Nc3nc(C)cc(N4CCCCC4)n3)cc2)cc1`, for which the growth inhibition in test [1] is 54% (active); in test [4], 89% (active). The inhibition was 23% in test [2] and 0% in test [3]. For the same molecule, the outcome in test [5], in test [6], in test [7] and in test [8] was inactive.

Consider `c1ccc(CN2CCC(Nc3ccc(-c4cn[nH]c4-c4ccccn4)nc3)CC2)cc1`, for which the growth inhibition was 23% in test [1] and 97% (active) in test [4]. Besides, the inhibition in test [2] was 1%; in test [3], -5%. In addition, the outcome in test [5], in test [6], in test [7] and in test [8] was inactive.

As to `COc1ccccc1COc1c(C)nc(N)nc1N`, the growth inhibition is 1% in test [1] and 98% (active) in test [4]. The inhibition in test [2] is 32%; in test [3], -1%. The result in test [5], in test [6], in test [7] and in test [8] was inactive.

With `NC(=NCc1ccccc1Cl)NCCc1c[nH]c2ccccc12`, the growth inhibition in test [1] was 45%; in test [4], 83% (active). Besides, the inhibition is 16% in test [2] and 2% in test [3]. In addition, the outcome in test [5], in test [6], in test [7] and in test [8] was inactive.

Consider `O=C(/C=C/c1ccc(F)c(Br)c1)NCCCCCN1CCC(c2c[nH]c3ccccc23)CC1`, for which the results for the growth inhibition in test [1] and in test [4] were 10% and 92% (active), respectively. The inhibition was 39% in test [2] and -7% in test [3]. For the same molecule, the result in test [5], in test [6], in test [7] and in test [8] was inactive.

As to `CC(Nc1nncc(-c2cccc(F)c2)n1)c1ccc(F)cc1` (stereo not given), the growth inhibition in test [1] is 89% (active); in test [4], 95% (active). Moreover, the inhibition was 4% in test [2] and 0% in test [3]. In addition, the outcome in test [5], in test [6], in test [7] and in test [8] was inactive.

Consider `CC(C)CNCc1cccc(-c2cccc(CN(CCCN3CCN(C)CC3)C(=O)/C=C/c3ccccc3)c2)c1`, for which the growth inhibition was 88% (active) in test [1] and 90% (active) in test [4]. For the same molecule, the inhibition in test [2] was 44%; in test [3] it was 7%. Also, the outcome in test [5], in test [6], in test [7] and in test [8] was inactive.

For the molecule `O=C(/C=C/c1ccc(Cl)c(Cl)c1)NCCCCCN1CCC(c2c[nH]c3ccc(O)cc23)CC1`, the growth inhibition was 0% in test [1] and 101% (active) in test [4]. Further, the values for the inhibition in test [2] and in test [3] were 20% and 3%, respectively. Moreover, the outcome in test [5], in test [6], in test [7] and in test [8] was inactive.

For `COc1ccc2c(NN=Cc3ccccc3)cc(C)nc2c1`, the values for the growth inhibition in test [1] and in test [4] were 49% and 100% (active), respectively. In addition, the inhibition in test [2] and in test [3] was -2% each time. In addition, the outcome in test [5], in test [6], in test [7] and in test [8] was inactive.

Take `Cc1ccc2c(c1)NC[C@@]21CCN(C[C@@H](O)C2CCN(c3cc(C#N)ccn3)CC2)C[C@@H]1C`: the growth inhibition is 79% (active) in test [1] and 90% (active) in test [4]. In addition, the results for the inhibition in test [2] and in test [3] were 28% and -2%, respectively. For the same molecule, the outcome in test [5], in test [6], in test [7] and in test [8] was inactive.

Regarding `O=C(NCCN1CCCC1)c1ccc(-c2ccc(-c3nc4ccc(C(F)(F)F)cc4[nH]3)s2)cc1`, the growth inhibition in test [1] is 65% (active); in test [4], 97% (active). The inhibition in test [2] is 31%; in test [3], 4%. Besides, the outcome in test [5], in test [6], in test [7] and in test [8] was inactive.

With `Nc1nc(N)c2c(Oc3cccnc3)cccc2n1`, the growth inhibition in test [1] is -1%; in test [4] it was 93% (active). The inhibition in test [2] is 65% (active); in test [3], 6%. The outcome in test [5], in test [6], in test [7] and in test [8] was inactive.

As to `COc1cccc(NC(=O)N2CCOC(CCN3CCC4(CCc5ccccc54)CC3)(c3ccc(Cl)c(Cl)c3)C2)c1` (stereo not given), the growth inhibition is 72% (active) in test [1] and 94% (active) in test [4]. Further, the inhibition in test [2] is 97% (active); in test [3], 5%. For the same molecule, the result in test [5], in test [6], in test [7] and in test [8] was inactive.

Take `C[C@@H]1CN(c2cnn(Cc3cccc(NC(=O)Nc4ccc(F)cc4[N+](=O)[O-])c3)c(=O)c2Cl)C[C@H](C)N1`: the growth inhibition is 13% in test [1] and 91% (active) in test [4]. The inhibition in test [2] was 7%; in test [3] it was 6%. In addition, the outcome in test [5], in test [6], in test [7] and in test [8] was inactive.
